# Screening results: PubChem, National Center for Advancing Translational Sciences (NCATS)
# Tau fluor counter – counter-screen for tau fibril formation inhibitors. tau K18 P301L Alexa594 fluorescence, heparin fibrillization. Potency, µM (top dose mostly 57.7 µM), for inactives: top-dose activity change, negative = decrease. hit rate 0.93% among 280,000; further: nearly all actives have a fitted effect of over 55% in size
#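 Human K18 P301L tau (15 uM unlabeled plus 0.24 uM Alexa 594-labeled, final) in 100 mM sodium acetate pH 7 was mixed with compound and 20 uM heparin and incubated 6 hr at 37 C.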
# Tau fibril ThT – tau fibrillization inhibition (ThT binding); P10636; recombinant tau K18 P301L, heparin-induced fibrillization, ThT fluorescence; Potency, µM (top dose mostly 57.4 µM), without a hit: top-dose activity, negative = inhibition, usual class: inhibitors; hit rate 2.1% among 270,000; AID 1460; further: nearly all actives have a fitted effect of over 55% in size
# Target sequence (P10636 561-689 P618L limits assumed): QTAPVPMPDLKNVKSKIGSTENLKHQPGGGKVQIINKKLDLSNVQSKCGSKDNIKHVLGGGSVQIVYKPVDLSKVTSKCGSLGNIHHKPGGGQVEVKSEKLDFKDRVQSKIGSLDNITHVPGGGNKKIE
#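 ThT emission at 510 nm, taken 1 hr after adding 30 uM dye, quantifies aggregates formed when 20 uM heparin acts on human tau K18 P301L for 6 hr at 37 C.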
# Tau fibril FP – blocks human tau fibril formation measured by polarization; P10636; K18 P301L tau heparin fibrillization, Alexa594 FP, 6 h; Potency, µM (titrated, usually from 57.7 µM), inactives show at the highest dose activity, negative = inhibition, hits mostly inhibitors; hit rate 0.39% among 280,000; AID 1468; further: nearly all actives have a fitted effect of over 55% in size
#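 Quantitative HTS format: compounds meet 15 uM recombinant K18 P301L tau and Alexa 594-tau tracer in 100 mM sodium acetate pH 7; 20 uM heparin triggers fibrillization at 37 C over 6 hr; FP gives the signal.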
# KDM4E inh – blocks human JMJD2E demethylase activity; hit rate 1.6% among 230,000; Potency, µM (top dose mostly 57.1 µM), for inactives: top-dose activity change, negative = inhibition, hits mostly inhibitors; AID 2147; JMJD2E catalytic domain, FDH-coupled NADH fluorescence (FDH is formaldehyde dehydrogenase); B2RXH2; active means well fitted inhibition curve with a large enough effect, not every such curve was filed as active; inconclusive means small, poorly fitted or top-dose-only effect, or another doubt; inactive means no such curve, though single readings can be large or run the other way;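 further: 0% = wells with enzyme and -100% = buffer wells without enzyme; nearly all actives have a fitted effect of over 50% in size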
# Target sequence (B2RXH2 1-337 limits assumed): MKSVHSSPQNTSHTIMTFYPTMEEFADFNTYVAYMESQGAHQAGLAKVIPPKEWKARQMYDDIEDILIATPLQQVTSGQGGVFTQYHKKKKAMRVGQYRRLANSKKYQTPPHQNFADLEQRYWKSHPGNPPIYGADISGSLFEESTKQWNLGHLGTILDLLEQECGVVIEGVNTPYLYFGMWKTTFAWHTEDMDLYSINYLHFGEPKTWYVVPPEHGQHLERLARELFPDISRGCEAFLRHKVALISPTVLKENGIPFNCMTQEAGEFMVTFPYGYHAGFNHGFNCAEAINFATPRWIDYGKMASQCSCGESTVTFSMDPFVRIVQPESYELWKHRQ
# RGS12 GoLoco inh – blocks human Gai1 binding to RGS12 GoLoco peptide, red readout | P63096 | Gai1:RGS12 GoLoco peptide FP, rhodamine, 10 min | Potency, µM (series often up to 61.6 µM), for the others: at the highest dose activity, negative = inhibition, usual class: inhibitors | hit rate 0.44% among 230,000 | AID 880; active means well fitted inhibition curve with a large enough effect, not every such curve was filed as active; inactive means no such curve, though single readings can be large or run the other way; further: nearly all actives have a fitted effect of over 30% in size
# * = called active by the depositor; ? = inconclusive; · = not tested or not shown; [ ] = dose if it differs, or a comment. Shown are actives, neighbours in structure and some others; about 3.4% of the full set was active somewhere. Unless noted, the call rests on the fitted dose curve; in most records, active means well fitted curve in the direction sought with a large enough effect; inconclusive means small, poorly fitted or top-dose-only effect, or another doubt; inactive means no such curve, though single readings can be large; an effect the other way counts as inactive or inconclusive. Unless noted, on the % scale 0 is the no-effect control and ±100 the full control effect; potency means the concentration at half of the fitted maximal effect.
SMILES,Tau fluor counter,Tau fibril ThT,Tau fibril FP,KDM4E inh,RGS12 GoLoco inh
Cc1ccc2nc(-c3ccccc3O)c(Nc3ccc4c(c3)OCCO4)n2c1,7.1µM*[quencher],?,10%,?,-3%
Cc1nnc(NC(=O)c2sc3nc(-c4cccs4)cc(C(F)(F)F)c3c2N)s1,-15%,13µM*,2%,?,53%
CCOC(=O)c1ccc(NC(=O)c2ccccc2[N+](=O)[O-])cc1,-9%,-7%,-5%,1%,-3%
Cc1ccccc1NC(=O)CSc1n[nH]c(-c2ccco2)n1,-1%,-6%,-5%,-6%,16%
CCOc1ccccc1NS(=O)(=O)c1ccc2[nH]c3c(c2c1)CCCCC3,?,4%,-8%,·,·
O=S(=O)(Nc1cc(F)ccc1F)c1ccc2[nH]c3c(c2c1)CCCC3,11µM*[quencher],-4%,11%,·,·
CCCCN(CC)c1nc(N)c2c(N)nc(OCC)cc2c1C#N,16µM*[quencher],?,12%,?,14%
COc1ccc(C2C(C(=O)c3cccs3)=C(O)C(=O)N2c2nncs2)cc1 (centres undefined),-4%,-9%,-1%,2%,1.8µM*
CC(=O)c1ccc(N=Nc2ccc(N(C)C)cc2)cc1,-26%,1µM*,-7%,?,11%
COc1ccccc1N=C1SC(C(=O)Nc2ccccc2OC)CC(=O)N1C (centres undefined),-9%,-2%,0%,·,·
O=[N+]([O-])c1ccccc1-c1ccc(/C=N/n2cnnc2)o1,-6%,?,3%,6%,4%
O=C1NN(c2ccc(F)cc2)C(=O)/C1=C\C=C\c1ccco1,?,13µM*,?,?,3%
COc1ccc(-n2ncc(C(=O)NCc3ccc4c(c3)OCO4)c2C2CCN(C(=O)OC(C)(C)C)CC2)cc1,-18%,-11%,-6%,·,·
COc1ccccc1CNC(=O)Cn1c(=O)nc(-c2ccccc2F)c2cc(Cl)ccc21,-4%,?,3%,·,·
Cc1ccc(CCNC(=O)c2ccc3c(c2)c(C)c(C)n3Cc2ccccc2)cc1,-17%,-11%,11%,·,·
COc1ccc(-c2c(C)nn3c(N4CCN(c5ccccc5)CC4)cc(C)nc23)cc1OC,-30%,?,9%,·,·
Fc1ccc(C2NCCn3cccc32)cc1 (centres undefined),-14%,?,2%,20µM*,8%
O=C(O)c1cccc(Cn2c(Cl)c(/C=N/NC(=O)c3ccc(O)cc3)sc2=O)c1,-4%,·,-4%,-26%,7%
CCOC(=O)c1cnc2ccc(C)cc2c1Nc1ccc(N(CC)CC)cc1,?,13µM*,?,·,·
Cc1ccc2nc(N/N=C\c3ccc([N+](=O)[O-])o3)nc(-c3ccccc3)c2c1,10µM*[quencher],3.2µM*,13%,0%,37%
COc1ccc(C(=O)N/N=C/C(C)c2ccccc2)cc1OC (centres undefined),-5%,-7%,6%,13%,-5%
CC(=O)C(Cl)C(=O)Nc1ccccc1 (centres undefined),-15%,25µM*,?,-6%,-1%
Cc1ccc(C(=O)Nc2nc(=O)n(C(=O)c3ccccc3C)s2)cc1,-23%,14µM*,?,-7%,9%
COc1ccc(S(=O)(=O)N=C2C=C(C)C(=O)C(C)=C2)cc1,-21%,-24%,7%,2%,2%
Oc1ccccc1/C=N/c1c(-c2ccco2)nc2ccccn12,22µM*[quencher],22µM*,?,?,-15%
SMILES,Tau fluor counter,Tau fibril ThT,Tau fibril FP,KDM4E inh,RGS12 GoLoco inh
CCOC(=O)/C(N=Nc1c(C)n(C)n(-c2ccccc2)c1=O)=C(\C)O,-8%,-10%,-3%,-6%,11%
O=C1/C(=C/c2ccc([N+](=O)[O-])cc2)C=C(c2ccccc2)N1c1ccccc1,-11%,-11%,-2%,-3%,·
Cc1ccc(C2C(C#N)=C(N)Oc3c2sc2ccccc32)o1 (centres undefined),?,14µM*,?,?,66%
CN1CCN(C(=O)C2=C[C@H](c3csc4ccccc34)C[C@H](OCCCCO)O2)CC1,7%,-17%,-6%,22µM*,2%
COCCn1ccc2c(OCC(=O)NCc3ccc(F)cc3)cccc2c1=O,-6%,-7%,-6%,·,·
Nc1c(C(=O)c2ccccc2)sc2snc(SCC(=O)c3ccccc3)c12,?,7.9µM*,?,?,12%
CCn1nc(C)c2c(-c3ccccc3)cc(=O)n(C(C)C(=O)NCCc3ccc(OC)c(OC)c3)c21 (centres undefined),3%,-9%,4%,·,·
O=C(/C=C/c1ccc(O)c(O)c1)O[C@H](Cc1ccc(O)c(O)c1)C(=O)O,14µM*[quencher],13µM*,?,?,16µM*
O=C1CSC(=S)N1Cc1cccnc1,-6%,32µM*,-11%,-9%,281%
CCOC(=O)C1=C(CSc2nc3c(cc2C#N)CN(C)CC3)OC(N)=C(C#N)C1c1ccc(F)cc1 (centres undefined),?,16µM*,?,?,96%
Nc1ccc(C(=O)NCC(=O)O)cc1,?,32µM*,?,?,8%
CCN(C(=O)Cn1nc(Cc2cccnc2)c2ccccc2c1=O)c1cc(C)ccc1C,-4%,-5%,5%,·,·
COc1ccc(NC(=O)CC2Nc3ccccc3NC2=O)cc1 (centres undefined),-9%,-14%,1%,·,·
Cc1nc2c(C(=O)NCCc3ccc(Cl)cc3)c[nH]n2c(=O)c1Cc1ccc(Cl)cc1,?,28µM*,-12%,·,·
Cc1cc(C)c2cccc(N)c2n1,-4%,-20%,9%,?,1%
O=C(NCCOCCn1c(=O)oc2ccccc21)Nc1ccc(F)cc1F,-8%,3%,-15%,·,·
CCc1ccc(OCC(=O)NC2CC(C)(C)NC(C)(C)C2)cc1,-10%,13µM*,-5%,2%,79%
CCC(=O)c1ccc(O)c(CC=C(C)C)c1,-5%,-3%,0%,-3%,7%
COC(=O)c1cccc(Nc2c(-c3ccc(OC)cc3)nc3nc[nH]n23)c1,?,?,-9%,·,·
CC(=O)c1ccc(N=Nc2ccc(C)cc2)cc1,-25%,4.5µM*,3%,0%,-1%
O=C(Nc1ccc(-c2nc3ccccc3o2)cc1)c1ccc(N2CCOCC2)c([N+](=O)[O-])c1,?,2.8µM*,?,4%,6%
CCOC(=O)C1CCC(CN(Cc2c(Cl)cccc2Cl)S(=O)(=O)c2ccc(F)cc2)CC1 (centres undefined),-7%,-3%,-6%,·,·
O=C(/N=C1\NC(=O)C(F)(C(F)(F)F)S1)NC1CCCCC1 (centres undefined),-16%,25µM*,?,-5%,-4%
CC(C)CSc1ccccc1NC(=O)c1sc2nc(-c3ccncc3)ccc2c1N,3.2µM*[quencher],-16%,3%,·,·
O=C1C=CC(=O)c2c(O)c(Cl)c(Cl)c(O)c21,3%,?,6%,5%,0.35µM*
CCCCCn1c(CCCNC(=O)c2ccc(Cl)cc2)nc2ccccc21,-5%,1%,-1%,·,·
COc1cc(/C=C/c2ccc3c([N+](=O)[O-])cccc3n2)ccc1OCC(=O)O,-16%,3.2µM*,-1%,-3%,6%
CCCCc1nc2c(c3c1C[C@H](C)OC3)CN(C(=O)c1ccco1)CC2,-5%[11.6 µM],-2%[11.5 µM],1%[11.6 µM],-10%[11.4 µM],3%[14.2 µM]
